# Measurements published in the supplement of paper PMC8728848.
# The sample as a whole holds a higher share of the strongest signals than the screen did.
# Assays:
# Assay in all cases: glycan array binding signal (z-score within array); higher = stronger binding
# Conditions in all cases: glycan notation: IUPAC condensed, linker removed
# [1] = target: Gal(b1-4)GlcNAc(b1-6)[Gal(b1-4)GlcNAc(b1-3)]GalNAc
# Summary of the method: (§1)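 Glycan array data came from 3228 arrays in the Consortium for Functional Glycomics database, and only arrays with an available protein sequence were kept. Glycan names were put into IUPAC-condensed notation, and columns mapping to the same glycan were averaged. The binding signal is a within-array Z-score, averaged across arrays of one protein sequence run at different concentrations or buffers and across linkers. A negative Z-score can be read as non-binding.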
# [2] = target: Gal3S(b1-4)[Fuc(a1-3)]Glc6S
# Summary of the method: as §1
# Gal6S(b1-3)GlcNAc = target: Gal6S(b1-3)GlcNAc
# Summary of the method: as §1
# Gal6S(b1-4)GlcNAc6S = target: Gal6S(b1-4)GlcNAc6S
# Summary of the method: as §1
# GalNAc(b1-4)Gal(b1-4)Glc = target: GalNAc(b1-4)Gal(b1-4)Glc
# Summary of the method: as §1
# [3] = target: GalNAc(b1-4)GlcNAc(b1-3)GalNAc(b1-4)GlcNAc
# Summary of the method: as §1
# [4] = target: GlcNAc(b1-2)[GlcNAc(b1-4)]Man(a1-3)[GlcNAc(b1-4)][GlcNAc(b1-2)[GlcNAc(b1-6)]Man(a1-6)]Man(b1-4)GlcNAc(b1-4)GlcNAc
# Summary of the method: as §1
# GlcNAc(b1-4)GlcNAc = target: GlcNAc(b1-4)GlcNAc
# Summary of the method: as §1
# [5] = target: GlcNAc(b1-6)Gal(b1-4)GlcNAc
# Summary of the method: as §1
# [6] = target: Man(a1-2)Man(a1-2)Man(a1-6)[Man(a1-3)]Man
# Summary of the method: as §1
# Man(a1-2)Man(a1-3)Man = target: Man(a1-2)Man(a1-3)Man
# Summary of the method: as §1
# Man(a1-6)Man = target: Man(a1-6)Man
# Summary of the method: as §1
# MurNAc(b1-4)GlcNAc = target: MurNAc(b1-4)GlcNAc
# Summary of the method: as §1
# [7] = target: Neu5Ac(a2-3)Gal(b1-3)GalNAc(b1-4)[Neu5Ac(a2-3)]Gal(b1-4)Glc
# Summary of the method: as §1
# [8] = target: Neu5Ac(a2-3)Gal(b1-3)GlcNAc(b1-2)Man(a1-3)[Neu5Ac(a2-3)Gal(b1-3)GlcNAc(b1-2)Man(a1-6)]Man(b1-4)GlcNAc(b1-4)GlcNAc
# Summary of the method: as §1
# [9] = target: Neu5Ac(a2-3)Gal(b1-3)GlcNAc(b1-3)Gal(b1-4)GlcNAc
# Summary of the method: as §1
# [10] = target: Neu5Ac(a2-3)Gal(b1-3)GlcNAc(b1-6)GalNAc
# Summary of the method: as §1
# [11] = target: Neu5Ac(a2-3)Gal(b1-3)[Fuc(a1-4)]GlcNAc(b1-3)Gal(b1-3)[Fuc(a1-4)]GlcNAc
# Summary of the method: as §1
# [12] = target: Neu5Ac(a2-3)Gal(b1-3)[Neu5Ac(a2-6)]GlcNAc(b1-3)[Fuc(a1-3)[Gal(b1-4)]GlcNAc(b1-6)]Gal(b1-4)Glc
# Summary of the method: as §1
# [13] = target: Neu5Ac(a2-3)Gal(b1-4)GlcNAc(b1-2)Man(a1-3)[Neu5Ac(a2-6)Gal(b1-4)GlcNAc(b1-2)Man(a1-6)]Man(b1-4)GlcNAc(b1-4)GlcNAc
# Summary of the method: as §1
# [14] = target: Neu5Ac(a2-3)Gal(b1-4)GlcNAc(b1-2)[Neu5Ac(a2-3)Gal(b1-4)GlcNAc(b1-4)]Man(a1-3)[GlcNAc(b1-4)][Neu5Ac(a2-3)Gal(b1-4)GlcNAc(b1-2)[Neu5Ac(a2-3)Gal(b1-4)GlcNAc(b1-6)]Man(a1-6)]Man(b1-4)GlcNAc(b1-4)GlcNAc
# Summary of the method: as §1
# [15] = target: Neu5Ac(a2-3)Gal(b1-4)GlcNAc(b1-3)Gal(b1-3)GlcNAc
# Summary of the method: as §1
# Neu5Ac(a2-6)Gal = target: Neu5Ac(a2-6)Gal
# Summary of the method: as §1
# [16] = target: Neu5Ac(a2-6)Gal(b1-3)GlcNAc(b1-3)[Gal(b1-4)GlcNAc(b1-6)]Gal(b1-4)Glc
# Summary of the method: as §1
# [17] = target: Neu5Ac(a2-6)Gal(b1-4)GlcNAc(b1-2)Man(a1-3)[Man(a1-6)]Man(b1-4)GlcNAc(b1-4)GlcNAc
# Summary of the method: as §1
# [18] = target: Neu5Ac(a2-6)Gal(b1-4)GlcNAc(b1-2)Man(a1-3)[Neu5Ac(a2-6)Gal(b1-4)GlcNAc(b1-2)Man(a1-6)]Man(b1-4)GlcNAc(b1-4)[Fuc(a1-6)]GlcNAc
# Summary of the method: as §1
# [19] = target: Neu5Ac(a2-6)Gal(b1-4)GlcNAc(b1-2)Man(a1-6)[Gal(b1-4)GlcNAc(b1-2)Man(a1-3)]Man(b1-4)GlcNAc(b1-4)GlcNAc
# Summary of the method: as §1
# [20] = target: Neu5Gc(a2-3)Gal(b1-4)[Fuc(a1-3)]GlcNAc
# Summary of the method: as §1
# [21] = target: Neu5Gc(a2-8)Neu5Gc(a2-3)Gal(b1-4)GlcNAc(b1-3)Gal(b1-4)GlcNAc
# Summary of the method: as §1
binder,measurement,setting,value
GS13686A-pdi-553-26-553 (Parabacteroides distasonis) (protein) NENPDKPTDDVNYNMNEPRLASTLRGGLIIEGNVEQRLKPLQIDFYSQMTVDGGGWGTKNYIQDDEWNNLVWEEYLKQIASINIVIRSLTEKDKDAYANTIAFARIWRVYVHTLAADKFGPMPFPAYEIVEANPPYKSLKDIYDEYFRELDAAINGFNDSAQPIFSDAGIDLIYKNDVSKWKRFANSLRLRLAVRLTEVDQEKCIAEANAAISSPAGLISDKADNAYMPPKADGSWGQDYNYTMFQITWSGPICMSKSVEKLVTNIGGVAWPQGVVNQTSGVAVSSVHPEKVDPRAPKIFQPGIENGDWKGLVYGPKAEEANTGIYQSKQCAELGFIIKDGYPYKSRPYDLFLSEEVHFLKAELYARGFIAGDAKSEYEAGVRASFATWGVTSEVDDYLTSTEKNEAGTSARYDDQQGAGNTALEKIITQKYIAGIPDLAQEGWNDKRRLNLPRLDVAVYRDQAVYNNNDKDILKSANFIKRMRYPTKESLINATEYEKGKSMLGGKGDIVSTPLWWDKNSNYCTSSK,glycan array binding signal (z-score),[1],-0.002
same,glycan array binding signal (z-score),[2],0.425
same,glycan array binding signal (z-score),Gal6S(b1-3)GlcNAc,22.6
same,glycan array binding signal (z-score),Gal6S(b1-4)GlcNAc6S,-0.176
same,glycan array binding signal (z-score),GalNAc(b1-4)Gal(b1-4)Glc,0.208
same,glycan array binding signal (z-score),[3],0.492
same,glycan array binding signal (z-score),[4],-0.24
same,glycan array binding signal (z-score),GlcNAc(b1-4)GlcNAc,-0.294
same,glycan array binding signal (z-score),[5],-0.023
same,glycan array binding signal (z-score),[6],-0.073
same,glycan array binding signal (z-score),Man(a1-2)Man(a1-3)Man,-0.226
same,glycan array binding signal (z-score),Man(a1-6)Man,0.458
same,glycan array binding signal (z-score),MurNAc(b1-4)GlcNAc,-0.226
same,glycan array binding signal (z-score),[7],-0.071
same,glycan array binding signal (z-score),[8],-0.099
same,glycan array binding signal (z-score),[9],-0.307
same,glycan array binding signal (z-score),[10],3.88
same,glycan array binding signal (z-score),[11],-0.153
same,glycan array binding signal (z-score),[12],-0.086
same,glycan array binding signal (z-score),[13],1.01
same,glycan array binding signal (z-score),[14],0.051
same,glycan array binding signal (z-score),[15],-0.389
same,glycan array binding signal (z-score),Neu5Ac(a2-6)Gal,-0.025
same,glycan array binding signal (z-score),[16],2
same,glycan array binding signal (z-score),[17],0.341
same,glycan array binding signal (z-score),[18],0.391
same,glycan array binding signal (z-score),[19],0.126
same,glycan array binding signal (z-score),[20],0.009
same,glycan array binding signal (z-score),[21],-0.323
